Measurements published in PubChem BioAssay (NCI).
Compounds without any hit were thinned out: in the full panel of roughly 79,000, 15% have a hit. A number with no mark means an inactive call. The source made the active and inactive calls. No stated cut-off is given here; in the data, active means growth inhibition above about 70%; inactive means the rest. Where a SMILES comes first, the peptide text is derived from it. The star is where a group is joined. Cbz = O=C(OCc1ccccc1)*

Legend:
[1] = NCI Yeast Anticancer Drug Screen. Data for the rad50 strain (AID 155);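 further: 0% = growth of vehicle-only cultures of the same strain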; conditions: S. cerevisiae rad50 strain growth inhibition; at 50.0 µM; hits give high values
How it was run: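 Readout: growth inhibition relative to vehicle-treated cultures. Compound exposure was carried out in a genetically defined yeast strain deficient in DNA damage repair.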

[2] = NCI Yeast Anticancer Drug Screen. Data for the mec2-1 strain (AID 157); conditions: S. cerevisiae mec2-1 strain, at 50.0 µM, hits give high values
How it was run: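 Readout is yeast growth inhibition, normalised to vehicle-treated controls, in the mec2-1 strain exposed to compound.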

[3] = NCI Yeast Anticancer Drug Screen. Data for the sgs1 mgt1 strain (AID 161);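 further: 0% = growth of cultures given vehicle only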; conditions: S. cerevisiae sgs1 mgt1 strain, at 50.0 µM, hits give high values
How it was run: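 Compounds are added to genetically altered yeast, and growth is compared with cultures given vehicle alone to give percent inhibition.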

[4] = NCI Yeast Anticancer Drug Screen. Data for the cln2 rad14 strain (AID 165);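 further: 0% = growth equal to vehicle treated cultures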; conditions: S. cerevisiae cln2 rad14 strain, at 50.0 µM, hits give high values
How it was run: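 Relative to vehicle controls, growth inhibition of compound-treated cln2 rad14 yeast was recorded.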

[5] = NCI Yeast Anticancer Drug Screen. Data for the bub3 strain (AID 167); conditions: S. cerevisiae bub3 mutant strain, at 50.0 µM, hits give high values
How it was run: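 Readout: yeast growth inhibition, expressed relative to vehicle-only wells. The test organism is a mutant strain from a panel with lesions in DNA repair or checkpoint genes.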

[6] = NCI Yeast Anticancer Drug Screen. Data for the mlh1 rad18 strain (AID 175); conditions: S. cerevisiae mlh1 rad18 strain growth inhibition; at 50.0 µM; hits give high values
How it was run: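 Test agents were incubated with a yeast strain of defined genotype (DNA damage repair defect). Inhibition of growth was derived by comparison with vehicle-exposed cultures.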

SMILES | growth inhibition [1] | growth inhibition [2] | growth inhibition [3] | growth inhibition [4] [%] | growth inhibition [5] [%] | growth inhibition [6]
CCOC(=O)C(=N\Nc1ccccc1)/C(C)=N\NC(N)=S | 13.2% | -7.45% | -11.7% | 8.95 | 4.5 | 1.9%
CCCCC/C(C)=C\CBr | -7.65% | -2.65% | -7.1% | -22.9 | -10.6 | -3%
O=C(Nc1ccc(Cl)cc1C(F)(F)F)C(=O)Nn1c(=S)[nH]c2ccccc2c1=O | -5.9% | -15.2% | 8.5% | -2.7 | -1.1 | 18.9%
CCCCCCCCCCCC(=O)N/N=C(\C)c1cccc2ccccc12 | 86.8% (active) | 84.2% (active) | 94% (active) | 59.8 | 43.8 | 84.2% (active)
N=C(N)C=O | -12.4% | 0.3% | 5.45% | 0.05 | 1.45 | -7.95%
CC1(C)CCC2(CC1)CC[N+](C)(CCC[N+](C)(C)C)CC2 | -26.6% | -8.4% | -10.8% | -11.8 | 8.7 | -11.2%
CCOc1ccccc1OCC | 25.1% | -27.2% | -25.9% | 12.3 | -11.2 | 21.2%
Cc1ccc(/C=N/NC2=NCCN2)s1 | -0.4% | 8% | 4.35% | 8.15 | -5.05 | 9.75%
CC(C)(C)CI | 15.6% | 3.85% | 7.65% | 4.9 | -11.2 | -35.3%
Nc1cccc(N=[N+]([O-])c2cccc(N)c2)c1 | 18.9% | 8.05% | -10.5% | -22.1 | 12.2 | 27.6%
CC(=O)OCCc1nnnn1C | 4.9% | -9.95% | -14.6% | -22.5 | 2.45 | 10.4%
OCC1NC(CO)C(O)C1O (stereo unspecified) | 6.5% | 8.1% | 6.5% | 1.05 | 9.2 | 11.2%
COC1CCC(/C=C(\C#N)C2CCC(OC)CC2)CC1 (stereo unspecified) | 37.6% | 49.8% | 42.8% | 11.9 | 51.2 | 30%
CN1CC[C@H]([C@@H](O)c2ccccc2)C1=O | 4.95% | -7% | -3.5% | -34.4 | 0.35 | 5.7%
CCN(CC)C(=O)C1CCN(Cc2c[nH]c3ccccc23)CC1 | -3.05% | -6.85% | -10.2% | -53 | 2.75 | -0.2%
CC(NC(=O)C(Cc1ccc(O)cc1)NC(=O)C(C)NC(=O)OCc1ccccc1)C(=O)O (stereo not drawn) (Cbz-Ala-Tyr-Ala-OH; configuration not given here) | 12.2% | 13.3% | 13.7% | -4.25 | -5.8 | 16.9%
Cc1csc2[nH]c(=O)[nH]c(=O)c12 | 5.5% | 6.05% | -1.4% | -28.1 | -15.2 | 4.5%
Cc1cccc(CC(O)c2ccc(C=O)cc2)n1 (stereo unspecified) | 20.6% | 14.7% | 6.75% | 5.65 | 14.4 | 37.5%
C=C(C)COc1ccc2c(c1)CCC1C2CCC2(C)C1CCC2(C)O (stereo unspecified) | 21% | 0.45% | 3.75% | 17.6 | -0.9 | 6.6%
O=c1c2ccccc2nc(-c2ccccc2)n1/N=C/c1ccccc1O | 1.15% | 38.8% | 34.6% | -5.65 | 32.9 | 27.1%
COC(=O)C1C(=O)CC2CCCCC21 (stereo unspecified) | 2.75% | -19.6% | -13.9% | 20.6 | -22.3 | 16.8%
